# Experimental data: PubChem BioAssay (Tox21)
# Inconclusive results are not listed. Values without a mark were called inactive. The call rests on the fitted dose curve; in most records, active means well fitted cell-killing curve with a large enough effect in the repeat runs; inconclusive means weak or mixed curves, or effect the other way; inactive means no such curve, though single readings can be large or run the other way.
# Test: qHTS assay to identify aromatase inhibitors - cell viability counter screen (AID 743084);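 further: cells stimulated with testosterone during compound exposure; nearly all actives have a fitted effect of over 55% in size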
# Settings: MCF-7 aro ERE viability, CellTiter-Fluor, 24 h; series mostly up to 70.3 µM; activity change, negative = cytotoxicity: at the top concentration
# On the % scale 0 is the no-effect control and ±100 the full control effect.
row,SMILES,"activity change, negative = cytotoxicity [%]"
1,O=C(O)c1cccc(/C=C2/C[C@@H]3[C@@H](/C=C/[C@@H](O)C4CCCCC4)[C@H](O)C[C@@H]3O2)c1,-0.343
2,CC1(C)S[C@@H]2[C@H](NC(=O)[C@H](N)c3ccccc3)C(=O)N2[C@H]1C(=O)OCOC(=O)[C@@H]1N2C(=O)C[C@H]2S(=O)(=O)C1(C)C,0.421
3,NCCC(=O)[N-][C@@H](Cc1cnc[nH]1)C(=O)O.[Zn],15.4
4,CNc1cc(OC)c(C(=O)N[C@H]2CCN(Cc3ccccc3)[C@H]2C)cc1Cl,1.61
5,C#CCOc1ccc2c(C)cc(=O)oc2c1,5.23
6,OC[C@H]1O[C@@H](n2cnc3c2NC=NC[C@H]3O)C[C@@H]1O,15.1
7,O=P(O)(O)OC(CO)CO,-0.137
8,CCCCCCCCCCCCCCCC(=O)O[C@@H]1[C@@H](O)[C@@H](O)[C@@H]([C@H](NC(=O)[C@@H]2C[C@@H](CCC)CN2C)[C@H](C)Cl)O[C@@H]1SC,1.14
9,CC(=O)O[C@H]1C[C@@]2(C)[C@@H](C[C@@H](O)[C@H]3[C@@]4(C)CC[C@@H](O)[C@@H](C)[C@@H]4CC[C@@]32C)/C1=C(\CCC=C(C)C)C(=O)O,10.1
10,CC1=C[C@H](O)CC(C)(C)[C@H]1/C=C/C(C)=C/C=C/C(C)=C/C=C/C=C(C)/C=C/C=C(C)/C=C/C1=C(C)C[C@@H](O)CC1(C)C,0.515
11,C[C@H](CSC(=O)c1ccccc1)C(=O)N1C[C@@H](Sc2ccccc2)C[C@H]1C(=O)O,-8.23
12,O=S(O)CNc1ccc(S(=O)(=O)c2ccc(NCS(=O)O)cc2)cc1,2.12
13,CC(=O)O[C@H]1C[C@@H]2CC[C@@H]3[C@H](CC[C@@]4(C)[C@H]3C[C@H](N3CC[N+](C)(C)CC3)[C@@H]4OC(C)=O)[C@@]2(C)C[C@@H]1N1CC[N+](C)(C)CC1,1.71
